The values that follow come from PubChem BioAssay AID720706 (Broad Institute, 2013).

Structures are written as SMILES. The whole screen tested about 350,000 compounds, of which about 5,500 (1.6%) were called active.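 How the source made its calls: active means significant combined selectivity score with lowered wild-type GFP, culture density cut under 30%, mutant RFP and density less affected; inactive means any of these conditions unmet.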 Many of the other results were omitted from the sample, so actives are more common in it than they were.

The assay can be described thus: reduced GFP signal of wild-type E. coli, primary screen, bacterial rRNA inhibitor project, GFP/RFP fluorescence, OD600, single point (AID 720706). The note with it: E. coli WT GFP vs humanized-ribosome RFP mutants, 24 h; GFP signal change (wild-type ribosome): stronger effect = lower value, DMSO median 0, no signal -100; OD600 change: measured here: OD600 growth, DMSO median 0, no signal -100; RFP signal change: measured here: RFP humanized mutant strains, DMSO median 0, no signal -100, concentration not given here.
Consider `CCCC#Cc1ccc([C@H]2[C@@H](CO)N3CCCCN(S(=O)(=O)Cc4ccccc4)C[C@H]23)cc1`, for which the GFP signal change (wild-type ribosome) was -54.1% (inactive), the OD600 change came out at -75.8% and the RFP signal change is -7.77%.

For `O=C(c1ccc(F)cc1)N1CC(=O)N2[C@H](CO)[C@H](c3ccc(-c4ccccc4F)cc3)[C@@H]2C1`, the GFP signal change (wild-type ribosome) was 0.409% (inactive), the OD600 change stood at -9.64% and the RFP signal change is 3.17%.

With `O=S(=O)(Nc1ccc(O)c2ccccc12)c1ccc(OC(F)(F)F)cc1`, the GFP signal change (wild-type ribosome) was -28.6% (active), the OD600 change was -14.2% and the RFP signal change came to -9.13%.

As for `Cc1ccccc1S(=O)(=O)N1CC(=O)N2[C@H](CO)[C@H](c3ccc(C#CCN(C)C)cc3)[C@H]2C1`, the GFP signal change (wild-type ribosome) is 4.6% (inactive), the OD600 change amounted to 9.79% and the RFP signal change was 0.298%.

Take `COc1ccc2c3c(n(C)c2c1)[C@@H](CO)N(C(=O)c1cnccn1)CC31CCN(C(C)=O)CC1`: the GFP signal change (wild-type ribosome) was 4.42% (inactive), the OD600 change came to 18.1% and the RFP signal change is -2.67%.

In the case of `O=C(Nc1ccccc1)Oc1cccc2cccnc12`, the GFP signal change (wild-type ribosome) was 7.63% (inactive), the OD600 change stood at 14.2% and the RFP signal change stood at 1.55%.

Regarding `C[C@@H]1CN([C@@H](C)CO)C(=O)Cc2cc(NS(=O)(=O)c3ccc(Cl)cc3)ccc2O[C@H]1CN(C)C(=O)Nc1cccc2ccccc12`, the GFP signal change (wild-type ribosome) is -0.7% (inactive), the OD600 change was found to be -5.33% and the RFP signal change is 1.87%.

`O=C(CN1CCCCC1)NC(=O)Nc1ccccc1F`: the GFP signal change (wild-type ribosome) was 20.5% (inactive), the OD600 change was 19.5% and the RFP signal change was 2.38%.

For the molecule `CS(=O)(=O)N1CCCCN2[C@@H](CO)[C@@H](c3ccc(Br)cc3)[C@@H]2C1`, the GFP signal change (wild-type ribosome) was 5.32% (inactive), the OD600 change turned out to be 1.18% and the RFP signal change is 3.67%.

As for `CCOc1ccc(-c2cc(C(=O)N/N=C/c3ccc(O)cc3)c3ccccc3n2)cc1`, the GFP signal change (wild-type ribosome) is 12.1% (inactive), the OD600 change amounted to 6.6% and the RFP signal change amounted to 2.19%.

With `O=C(Nc1nnc(Cc2ccc(Cl)cc2)s1)c1ccncc1`, the GFP signal change (wild-type ribosome) is -25.9% (active), the OD600 change was 0.397% and the RFP signal change is 10.4%.

For the molecule `C[C@@H]1CN([C@H](C)CO)C(=O)c2cccc(NC(=O)CCCCCC(=O)Nc3ccccc3N)c2O[C@H]1CN(C)CC1CCCCC1`, the GFP signal change (wild-type ribosome) was -16.1% (inactive), the OD600 change is -30.3% and the RFP signal change worked out at -6.11%.

Turning to `Cc1cc(C)c(C#N)c(Nc2cccc(Br)c2)n1`, the GFP signal change (wild-type ribosome) was 11.7% (inactive), the OD600 change was 6.25% and the RFP signal change amounted to 3.63%.

Regarding `CC1CN(C(=S)Nc2ccc(Br)cc2Cl)CC(C)O1` (stereo unspecified), the GFP signal change (wild-type ribosome) was 0.789% (inactive), the OD600 change is 0.865% and the RFP signal change was -2.8%.

Consider `CCNC(=S)N1CCN(CCN=CC2=C(O)CC(C)(C)CC2=O)CC1`, for which the GFP signal change (wild-type ribosome) was 9.96% (inactive), the OD600 change was determined as 0.25% and the RFP signal change is -7.06%.

With `COc1cccc(/C=C/C(=O)Nc2ccc3c(c2)OCCO3)c1`, the GFP signal change (wild-type ribosome) was -29.5% (active), the OD600 change was -2.39% and the RFP signal change is 4.27%.

In the case of `C=CCn1c(CCc2ccc(OC(C)C)cc2)n[nH]c1=S`, the GFP signal change (wild-type ribosome) is -0.285% (inactive), the OD600 change came out at -0.525% and the RFP signal change turned out to be 1.11%.

For `COc1cc(Cl)c(S(=O)(=O)N2CCN(Cc3ccc4c(c3)OCO4)CC2)cc1Cl`, the GFP signal change (wild-type ribosome) was -5.43% (inactive), the OD600 change came to -7.87% and the RFP signal change was -2.97%.

Take `CO[C@@H]1CN(C)C(=O)c2cc(NC(=O)NC3CCCCC3)ccc2OC[C@@H](C)N(C(C)=O)C[C@H]1C`: the GFP signal change (wild-type ribosome) was 1.07% (inactive), the OD600 change came out at 3.15% and the RFP signal change is -0.812%.

Take `C=CCn1c(-c2ccccc2OCC)n[nH]c1=S`: the GFP signal change (wild-type ribosome) is 3.63% (inactive), the OD600 change is 4.05% and the RFP signal change was 2.66%.

Regarding `O=C(Nc1ccc(Br)cn1)c1ccc([N+](=O)[O-])o1`, the GFP signal change (wild-type ribosome) is -3.84% (inactive), the OD600 change is -3.66% and the RFP signal change is -3.37%.

With `O=C(C[n+]1cc(-c2ccc(Cl)c(Cl)c2)n2c1CCC2)c1cccs1`, the GFP signal change (wild-type ribosome) is -50.7% (active), the OD600 change is -21.5% and the RFP signal change is -14.4%.

For the molecule `Cc1ccc(N2C(=O)S/C(=C/c3cn(C)c4ccccc34)C2=O)cc1`, the GFP signal change (wild-type ribosome) is 5.23% (inactive), the OD600 change is 9.33% and the RFP signal change is 6.02%.

For the molecule `Cc1ccc2nc(-c3ccc(NC(=O)CN(C)S(=O)(=O)c4ccccc4)cc3)sc2c1`, the GFP signal change (wild-type ribosome) is 6.45% (inactive), the OD600 change was determined as 6.57% and the RFP signal change came out at -1.11%.

Consider `Cc1ccc(S(=O)(=O)Nc2ccc3c(c2)C(=O)N([C@@H](C)CO)C[C@@H](C)[C@@H](CN(C)Cc2ccc(C(=O)Nc4ccccc4N)cc2)O3)cc1`, for which the GFP signal change (wild-type ribosome) was -3.29% (inactive), the OD600 change is -1.98% and the RFP signal change was 14%.

Turning to `O=C(CSc1nnc(-c2ccco2)n1Cc1ccccc1)NC(=O)NCc1ccco1`, the GFP signal change (wild-type ribosome) was -20.4% (active), the OD600 change was -7.72% and the RFP signal change is 1.04%.

Take `COc1ccc(NC(=O)c2cc3nc(-c4ccccc4)cc(C)n3n2)cc1OC`: the GFP signal change (wild-type ribosome) is -22% (inactive), the OD600 change is -22.4% and the RFP signal change is -6.99%.

As to `Fc1cccc2ncnc(OCc3ccccc3)c12`, the GFP signal change (wild-type ribosome) is -30.9% (active), the OD600 change was -18% and the RFP signal change is -2.44%.

On to `C[C@@H]1CN([C@H](C)CO)C(=O)c2cc(NC(=O)C3CCCCC3)ccc2O[C@@H]1CN(C)CC1CCCCC1`, for which the GFP signal change (wild-type ribosome) was 0.0895% (inactive), the OD600 change was 5.96% and the RFP signal change came out at 0.317%.

Turning to `O=C(Nc1ccc(Cl)cc1)C1c2cccc[n+]2CC(=O)N1Cc1ccc2c(c1)OCO2` (stereo unspecified), the GFP signal change (wild-type ribosome) is 4.36% (inactive), the OD600 change was 0.665% and the RFP signal change was -2.94%.

Regarding `Cc1ccc(C)c(NC(=O)NNC(=O)c2ccc3ccccc3c2O)c1`, the GFP signal change (wild-type ribosome) was 7.08% (inactive), the OD600 change was 7.28% and the RFP signal change is -0.547%.

Regarding `O=C(C1CCCC1)N1CC(=O)N2[C@H](CO)[C@H](c3ccc(Br)cc3)[C@@H]2C1`, the GFP signal change (wild-type ribosome) is -0.977% (inactive), the OD600 change turned out to be -0.944% and the RFP signal change was 0.246%.
